The supplement of paper PMC4466140

molecular target: AgAbp1; experiment: SPOT peptide array binding signal intensity (averaged, normalized) (arbitrary units (background-subtracted, floor 0; scale differs between SH3 domains)); higher = stronger binding of the SH3 domain to the peptide
Procedure, shortened: (§1)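 Detection of bound protein relied on anti-GST antibody, an HRP anti-mouse secondary and luminol, with imaging and quantification in Genespotter. The bound protein was GST-fused SH3 domains from four yeast species, incubated at 10 μg/ml overnight at 4°C in TBS-based blocking buffer on cellulose membranes carrying synthetic 15-mer peptides with cysteines replaced by serines. Binding signal is normalized, background-subtracted spot intensity averaged over replicates, in arbitrary units that differ between domains.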

Row | Binder | SPOT peptide array binding signal intensity
1 | AVPPPPPPPPLPESL | 8.5

molecular target: AgBbc1; experiment: as above
Procedure, shortened: as §1

Row | Binder | SPOT peptide array binding signal intensity
2 | AVPPPPPPPPLPESL | 0.5

molecular target: AgBem1-D1; experiment: as above
Procedure, shortened: as §1

Row | Binder | SPOT peptide array binding signal intensity
3 | AVPPPPPPPPLPESL | ≤ 0

molecular target: AgBzz1-D1; experiment: as above
Procedure, shortened: as §1

Row | Binder | SPOT peptide array binding signal intensity
4 | AVPPPPPPPPLPESL | 1

molecular target: AgBzz1-D2; experiment: as above
Procedure, shortened: as §1

Row | Binder | SPOT peptide array binding signal intensity
5 | AVPPPPPPPPLPESL | 5.5

molecular target: AgCyk3; experiment: as above
Procedure, shortened: as §1

Row | Binder | SPOT peptide array binding signal intensity
6 | AVPPPPPPPPLPESL | ≤ 0

molecular target: AgFus1; experiment: as above
Procedure, shortened: as §1

Row | Binder | SPOT peptide array binding signal intensity
7 | AVPPPPPPPPLPESL | 2

molecular target: AgHof1; experiment: as above
Procedure, shortened: as §1

Row | Binder | SPOT peptide array binding signal intensity
8 | AVPPPPPPPPLPESL | 182

molecular target: AgHse1; experiment: as above
Procedure, shortened: as §1

Row | Binder | SPOT peptide array binding signal intensity
9 | AVPPPPPPPPLPESL | 26

molecular target: AgLsb1; experiment: as above
Procedure, shortened: as §1

Row | Binder | SPOT peptide array binding signal intensity
10 | AVPPPPPPPPLPESL | 0.5

molecular target: AgLsb4; experiment: as above
Procedure, shortened: as §1

Row | Binder | SPOT peptide array binding signal intensity
11 | AVPPPPPPPPLPESL | 3

molecular target: AgMyo5; experiment: as above
Procedure, shortened: as §1

Row | Binder | SPOT peptide array binding signal intensity
12 | AVPPPPPPPPLPESL | 188

molecular target: AgNbp2; experiment: as above
Procedure, shortened: as §1

Row | Binder | SPOT peptide array binding signal intensity
13 | AVPPPPPPPPLPESL | 18

molecular target: AgRvs167; experiment: as above
Procedure, shortened: as §1

Row | Binder | SPOT peptide array binding signal intensity
14 | AVPPPPPPPPLPESL | 0.667

molecular target: AgSho1; experiment: as above
Procedure, shortened: as §1

Row | Binder | SPOT peptide array binding signal intensity
15 | AVPPPPPPPPLPESL | 1

molecular target: AgSla1-D1-D2; experiment: as above
Procedure, shortened: as §1

Row | Binder | SPOT peptide array binding signal intensity
16 | AVPPPPPPPPLPESL | ≤ 0

molecular target: AgSla1-D3; experiment: as above
Procedure, shortened: as §1

Row | Binder | SPOT peptide array binding signal intensity
17 | AVPPPPPPPPLPESL | 2

molecular target: CaAbp1-D1; experiment: as above
Procedure, shortened: as §1

Row | Binder | SPOT peptide array binding signal intensity
18 | AVPPPPPPPPLPESL | 1

molecular target: CaAbp1-D2; experiment: as above
Procedure, shortened: as §1

Row | Binder | SPOT peptide array binding signal intensity
19 | AVPPPPPPPPLPESL | 1

molecular target: CaBbc1; experiment: as above
Procedure, shortened: as §1

Row | Binder | SPOT peptide array binding signal intensity
20 | AVPPPPPPPPLPESL | ≤ 0

molecular target: CaBem1-D1; experiment: as above
Procedure, shortened: as §1

Row | Binder | SPOT peptide array binding signal intensity
21 | AVPPPPPPPPLPESL | 1

molecular target: CaBzz1-D1; experiment: as above
Procedure, shortened: as §1

Row | Binder | SPOT peptide array binding signal intensity
22 | AVPPPPPPPPLPESL | 951

molecular target: CaBzz1-D2; experiment: as above
Procedure, shortened: as §1

Row | Binder | SPOT peptide array binding signal intensity
23 | AVPPPPPPPPLPESL | 158

molecular target: CaCyk3; experiment: as above
Procedure, shortened: as §1

Row | Binder | SPOT peptide array binding signal intensity
24 | AVPPPPPPPPLPESL | ≤ 0

molecular target: CaFus1; experiment: as above
Procedure, shortened: as §1

Row | Binder | SPOT peptide array binding signal intensity
25 | AVPPPPPPPPLPESL | 2

molecular target: CaHof1; experiment: as above
Procedure, shortened: as §1

Row | Binder | SPOT peptide array binding signal intensity
26 | AVPPPPPPPPLPESL | 0.5

molecular target: CaHse1; experiment: as above
Procedure, shortened: as §1

Row | Binder | SPOT peptide array binding signal intensity
27 | AVPPPPPPPPLPESL | 4.75

molecular target: CaLsb1; experiment: as above
Procedure, shortened: as §1

Row | Binder | SPOT peptide array binding signal intensity
28 | AVPPPPPPPPLPESL | 0.5

molecular target: CaLsb4; experiment: as above
Procedure, shortened: as §1

Row | Binder | SPOT peptide array binding signal intensity
29 | AVPPPPPPPPLPESL | ≤ 0

molecular target: CaMyo5; experiment: as above
Procedure, shortened: as §1

Row | Binder | SPOT peptide array binding signal intensity
30 | AVPPPPPPPPLPESL | 29

molecular target: CaNbp2; experiment: as above
Procedure, shortened: as §1

Row | Binder | SPOT peptide array binding signal intensity
31 | AVPPPPPPPPLPESL | 23.5

molecular target: CaRvs167; experiment: as above
Procedure, shortened: as §1

Row | Binder | SPOT peptide array binding signal intensity
32 | AVPPPPPPPPLPESL | 3.67

molecular target: CaRvs167-3; experiment: as above
Procedure, shortened: as §1

Row | Binder | SPOT peptide array binding signal intensity
33 | AVPPPPPPPPLPESL | 1.5

molecular target: CaSho1; experiment: as above
Procedure, shortened: as §1

Row | Binder | SPOT peptide array binding signal intensity
34 | AVPPPPPPPPLPESL | 4.5

molecular target: CaSla1-D1-D2; experiment: as above
Procedure, shortened: as §1

Row | Binder | SPOT peptide array binding signal intensity
35 | AVPPPPPPPPLPESL | ≤ 0

molecular target: CaSla1-D3; experiment: as above
Procedure, shortened: as §1

Row | Binder | SPOT peptide array binding signal intensity
36 | AVPPPPPPPPLPESL | ≤ 0

molecular target: ScAbp1; experiment: as above
Procedure, shortened: as §1

Row | Binder | SPOT peptide array binding signal intensity
37 | AVPPPPPPPPLPESL | ≤ 0

molecular target: ScBbc1; experiment: as above
Procedure, shortened: as §1

Row | Binder | SPOT peptide array binding signal intensity
38 | AVPPPPPPPPLPESL | ≤ 0

molecular target: ScBem1-D1; experiment: as above
Procedure, shortened: as §1

Row | Binder | SPOT peptide array binding signal intensity
39 | AVPPPPPPPPLPESL | ≤ 0

molecular target: ScBzz1-D1; experiment: as above
Procedure, shortened: as §1

Row | Binder | SPOT peptide array binding signal intensity
40 | AVPPPPPPPPLPESL | 13

molecular target: ScBzz1-D2; experiment: as above
Procedure, shortened: as §1

Row | Binder | SPOT peptide array binding signal intensity
41 | AVPPPPPPPPLPESL | ≤ 0

molecular target: ScCyk3; experiment: as above
Procedure, shortened: as §1

Row | Binder | SPOT peptide array binding signal intensity
42 | AVPPPPPPPPLPESL | 1

molecular target: ScFus1; experiment: as above
Procedure, shortened: as §1

Row | Binder | SPOT peptide array binding signal intensity
43 | AVPPPPPPPPLPESL | ≤ 0

molecular target: ScHof1; experiment: as above
Procedure, shortened: as §1

Row | Binder | SPOT peptide array binding signal intensity
44 | AVPPPPPPPPLPESL | 13.5

molecular target: ScHse1; experiment: as above
Procedure, shortened: as §1

Row | Binder | SPOT peptide array binding signal intensity
45 | AVPPPPPPPPLPESL | 34

molecular target: ScLsb1; experiment: as above
Procedure, shortened: as §1

Row | Binder | SPOT peptide array binding signal intensity
46 | AVPPPPPPPPLPESL | ≤ 0

molecular target: ScLsb2; experiment: as above
Procedure, shortened: as §1

Row | Binder | SPOT peptide array binding signal intensity
47 | AVPPPPPPPPLPESL | ≤ 0

molecular target: ScLsb3; experiment: as above
Procedure, shortened: as §1

Row | Binder | SPOT peptide array binding signal intensity
48 | AVPPPPPPPPLPESL | ≤ 0

molecular target: ScLsb4; experiment: as above
Procedure, shortened: as §1

Row | Binder | SPOT peptide array binding signal intensity
49 | AVPPPPPPPPLPESL | ≤ 0

molecular target: ScMyo3; experiment: as above
Procedure, shortened: as §1

Row | Binder | SPOT peptide array binding signal intensity
50 | AVPPPPPPPPLPESL | 1190

molecular target: ScMyo5; experiment: as above
Procedure, shortened: as §1

Row | Binder | SPOT peptide array binding signal intensity
51 | AVPPPPPPPPLPESL | 712

molecular target: ScNbp2; experiment: as above
Procedure, shortened: as §1

Row | Binder | SPOT peptide array binding signal intensity
52 | AVPPPPPPPPLPESL | 22

molecular target: ScPex13; experiment: as above
Procedure, shortened: as §1

Row | Binder | SPOT peptide array binding signal intensity
53 | AVPPPPPPPPLPESL | 538

molecular target: ScRvs167; experiment: as above
Procedure, shortened: as §1

Row | Binder | SPOT peptide array binding signal intensity
54 | AVPPPPPPPPLPESL | 2.33

molecular target: ScSho1; experiment: as above
Procedure, shortened: as §1

Row | Binder | SPOT peptide array binding signal intensity
55 | AVPPPPPPPPLPESL | ≤ 0

molecular target: ScSla1-D1-D2; experiment: as above
Procedure, shortened: as §1

Row | Binder | SPOT peptide array binding signal intensity
56 | AVPPPPPPPPLPESL | ≤ 0

molecular target: ScSla1-D3; experiment: as above
Procedure, shortened: as §1

Row | Binder | SPOT peptide array binding signal intensity
57 | AVPPPPPPPPLPESL | 1.25

molecular target: SpAbp1-D1; experiment: as above
Procedure, shortened: as §1

Row | Binder | SPOT peptide array binding signal intensity
58 | AVPPPPPPPPLPESL | 6

molecular target: SpBbc1; experiment: as above
Procedure, shortened: as §1

Row | Binder | SPOT peptide array binding signal intensity
59 | AVPPPPPPPPLPESL | 3

molecular target: SpBzz1-D1; experiment: as above
Procedure, shortened: as §1

Row | Binder | SPOT peptide array binding signal intensity
60 | AVPPPPPPPPLPESL | 3120

molecular target: SpBzz1-D2; experiment: as above
Procedure, shortened: as §1

Row | Binder | SPOT peptide array binding signal intensity
61 | AVPPPPPPPPLPESL | 4.25

molecular target: SpCyk3; experiment: as above
Procedure, shortened: as §1

Row | Binder | SPOT peptide array binding signal intensity
62 | AVPPPPPPPPLPESL | ≤ 0

molecular target: SpHof1; experiment: as above
Procedure, shortened: as §1

Row | Binder | SPOT peptide array binding signal intensity
63 | AVPPPPPPPPLPESL | ≤ 0

molecular target: SpHof1-2; experiment: as above
Procedure, shortened: as §1

Row | Binder | SPOT peptide array binding signal intensity
64 | AVPPPPPPPPLPESL | ≤ 0

molecular target: SpHof1-3; experiment: as above
Procedure, shortened: as §1

Row | Binder | SPOT peptide array binding signal intensity
65 | AVPPPPPPPPLPESL | ≤ 0

molecular target: SpHse1; experiment: as above
Procedure, shortened: as §1

Row | Binder | SPOT peptide array binding signal intensity
66 | AVPPPPPPPPLPESL | 10.5

molecular target: SpLsb1; experiment: as above
Procedure, shortened: as §1

Row | Binder | SPOT peptide array binding signal intensity
67 | AVPPPPPPPPLPESL | 4.75

molecular target: SpLsb4; experiment: as above
Procedure, shortened: as §1

Row | Binder | SPOT peptide array binding signal intensity
68 | AVPPPPPPPPLPESL | 27

molecular target: SpMyo1; experiment: as above
Procedure, shortened: as §1

Row | Binder | SPOT peptide array binding signal intensity
69 | AVPPPPPPPPLPESL | 980

molecular target: SpNbp2; experiment: as above
Procedure, shortened: as §1

Row | Binder | SPOT peptide array binding signal intensity
70 | AVPPPPPPPPLPESL | 16

molecular target: SpPex13; experiment: as above
Procedure, shortened: as §1

Row | Binder | SPOT peptide array binding signal intensity
71 | AVPPPPPPPPLPESL | ≤ 0

molecular target: SpRvs167; experiment: as above
Procedure, shortened: as §1

Row | Binder | SPOT peptide array binding signal intensity
72 | AVPPPPPPPPLPESL | 64.7

molecular target: SpSla1-D1-D2; experiment: as above
Procedure, shortened: as §1

Row | Binder | SPOT peptide array binding signal intensity
73 | AVPPPPPPPPLPESL | 1

molecular target: SpSla1-D3; experiment: as above
Procedure, shortened: as §1

Row | Binder | SPOT peptide array binding signal intensity
74 | AVPPPPPPPPLPESL | ≤ 0
